Hits are enriched below; roughly 1.9% of the tested compounds scored in any of these assays.
FAK inh = FAK (human) kinase inhibition | inhibition, %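 (tested at 7 µM)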 | Q05397 | 97,000 compounds, 0.84% hits | AID 727 | biochemical FAK kinase activity assay; in the data active = inhibition above about 19%;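 note: 0% = DMSO and 100% = reference compound high control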
Target sequence (Q05397 whole entry, looked up): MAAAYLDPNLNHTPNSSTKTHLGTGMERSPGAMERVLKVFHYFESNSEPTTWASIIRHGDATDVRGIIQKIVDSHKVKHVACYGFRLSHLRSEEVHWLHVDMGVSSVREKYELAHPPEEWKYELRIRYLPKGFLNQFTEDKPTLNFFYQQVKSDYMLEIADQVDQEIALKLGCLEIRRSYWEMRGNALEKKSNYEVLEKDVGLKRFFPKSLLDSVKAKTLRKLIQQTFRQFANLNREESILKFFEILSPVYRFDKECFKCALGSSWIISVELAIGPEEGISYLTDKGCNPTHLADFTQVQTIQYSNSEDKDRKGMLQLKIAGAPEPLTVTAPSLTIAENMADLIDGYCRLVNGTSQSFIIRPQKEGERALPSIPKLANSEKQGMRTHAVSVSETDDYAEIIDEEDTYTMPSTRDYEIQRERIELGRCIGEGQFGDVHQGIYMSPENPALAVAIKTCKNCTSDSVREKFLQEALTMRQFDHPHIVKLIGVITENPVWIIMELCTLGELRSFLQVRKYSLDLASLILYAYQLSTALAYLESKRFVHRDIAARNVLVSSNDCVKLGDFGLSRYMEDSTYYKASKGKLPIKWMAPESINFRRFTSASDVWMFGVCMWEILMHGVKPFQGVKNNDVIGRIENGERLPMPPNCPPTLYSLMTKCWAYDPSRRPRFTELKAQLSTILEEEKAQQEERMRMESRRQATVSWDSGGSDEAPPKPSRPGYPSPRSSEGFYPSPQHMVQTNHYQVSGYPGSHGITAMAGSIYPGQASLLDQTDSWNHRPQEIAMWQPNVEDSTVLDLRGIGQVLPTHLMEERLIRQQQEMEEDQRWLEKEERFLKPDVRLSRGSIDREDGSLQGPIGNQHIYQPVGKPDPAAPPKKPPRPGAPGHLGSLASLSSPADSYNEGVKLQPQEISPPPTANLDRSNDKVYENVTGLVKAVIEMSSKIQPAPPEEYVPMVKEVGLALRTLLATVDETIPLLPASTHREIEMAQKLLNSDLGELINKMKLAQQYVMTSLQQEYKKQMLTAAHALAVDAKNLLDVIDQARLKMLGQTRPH
S1P2 antag = S1P2 (human) receptor antagonism | O95136 | cell-based S1P2 antagonist assay, inhibition at 5 uM | inhibition, % at 5 µM | 97,000 compounds, 0.21% hits | AID 736; in the data active = inhibition above about 45%;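 note: CRE beta-lactamase reporter cells expressing human S1P2 stimulated with S1P; 0% = agonist at EC80 alone and 100% = agonist plus reference antagonist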
S1P2 ag = S1P2 (human) receptor agonism; O95136; S1P2-expressing cell line, agonist reporter read-out; activation, % at 4.5 µM; 97,000 compounds, 0.46% hits; AID 729; in the data active = activation above about 16%;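 note: 0% = vehicle low control and 100% = maximal reference agonist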
SDO1 yeast rescue = compounds rescuing growth of sdo1-depleted yeast, bone marrow failure model | S. cerevisiae sdo1-depleted JHY4D growth rescue, OD600 30 h; stronger effect = higher value; pdr5 snq2 efflux-pump mutant strain | z-score at 10 µM | 140,000 compounds, 0.21% hits;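 active = z-score above 3 at both the 24 hr and the 30 hr optical density reads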;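 note: z-score against mean and SD of all compound wells on the same plate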
GALR2 ag = activates the human galanin receptor 2; GALR2-expressing cells, agonist activation read-out; activation, % (test concentration not listed); 140,000 compounds, 0.48% hits; in the data active = activation above about 5%, passing the limit was not always enough;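 note: 0% = vehicle buffer wells and 100% = reference agonist at full effect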
GALR2 blocker = blocks the human galanin receptor 2 | O43603 | inhibition, % at 4 µM | 140,000 compounds, 0.39% hits | GALR2-expressing cells, antagonist mode | AID 828; in the data active = inhibition above about 27%;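 note: cells stimulated with galanin 1-16 at roughly its EC80; 0% = agonist challenge control and 100% = basal control without agonist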
Numbers without * were called inactive; nt = not tested or not shown; [ ] = dose if it differs, or a comment.

SMILES | FAK inh | S1P2 antag | S1P2 ag | SDO1 yeast rescue | GALR2 ag | GALR2 blocker
Cc1cccc(-n2c(SCc3cc(=O)n4c(C)cccc4n3)nc3[nH]ncc3c2=O)c1 | 1 | -30 | 17* | 0.38 | -2 | 3
COc1ccc(OCC(O)Cn2c(=N)n(Cc3ccccc3)c3ccccc32)cc1 (stereo not given) | 8 | 46 | -10 | 0.02 | -2 | 29*
COc1ccccc1OCCn1cc(/C=C(\C#N)C(=O)NCc2ccco2)c2ccccc21 | nt | nt | nt | -1.2 | -1 | 4
Cc1ccc(S(=O)(=O)c2nc(N3CCOCC3)sc2Cl)cc1 | 0 | 23 | -5 | 0.14 | -2 | 1
COc1cccc(Cn2c(N)c(C#N)c3nc4ccccc4nc32)c1OC | 6 | -37 | 24* | -1.3 | 4 | -15
O=c1c2c(-c3ccco3)csc2nc(SCc2cn3cccnc3n2)n1-c1ccccc1 | 8 | -40 | 20* | -1.7 | 3 | -29
CCOC(=O)c1cc2c(=O)n3ccccc3nc2n(CCCOC)c1=NC(=O)c1cccnc1 | -4 | -18 | 22* | 0.82 | 3 | -19
COc1ccc(C2=Nn3c(nnc3C3CCCCC3)SC2)cc1OC | 0 | -88 | 36* | -0.8 | 2 | -13
Cc1ccc(S(=O)(=O)N2CCN(C3CC(=O)N(CCc4ccccc4)C3=O)CC2)cc1C (stereo not given) | 0 | 5 | -1 | -0.65 | -2 | 5
CCn1ncc(Br)c1C(=O)Nc1cc([N+](=O)[O-])ccc1C | nt | nt | nt | 0.06 | -1 | 1
CON/C=C(\C=Nc1ccc(F)cc1)c1ncc(C(F)(F)F)cc1Cl | -2 | 63* | -9 | -1.6 | -3 | -3
C=CCn1c(=N)c(C(=O)NCCCOC)cc2c(=O)n3cccc(C)c3nc21 | 4 | -26 | 14 | 0.21 | 5 | -13
NC(=O)CSc1nc2scc(-c3ccco3)c2c(=O)n1-c1ccccc1 | 1 | -16 | -4 | -0.4 | -4 | -2
COC(=O)C1=CN(CCCN2CCCC2=O)C=C(C(=O)OC)C1c1ccccc1C(F)(F)F | 6 | -11 | 20* | 0.28 | 20* | -4
Cc1ccc(C(=O)COC(=O)C2CC(=O)N(c3nc(-c4ccccc4)cs3)C2)cc1 (stereo not given) | 4 | -2 | -3 | 0.62 | -1 | 3
CCN(CC)c1ccc2cc(-c3nnc(-c4ccccc4)o3)c(=O)oc2c1 | 0 | -10 | -2 | -0.93 | 1 | 1
O=C(Cc1coc2ccc3ccccc3c12)N1CCCC1 | 1 | -29 | 25* | -0.49 | 0 | 1
Cc1cc(O)c(C2=Nc3ccccc3SC(c3ccc(Cl)cc3)C2)c(=O)o1 (stereo not given) | nt | nt | nt | -1.3 | -1 | -4
CCOC(=O)C1=C(c2ccccc2)N=c2s/c(=C\c3ccco3)c(=O)n2C1c1cccs1 (stereo not given) | 21* | 12 | -2 | -2.2[8.6 µM] | -1 | 8
CCn1c2ccccc2c2nc3cc(S(=O)(=O)N4CCOCC4)ccc3nc21 | -2 | -32 | 31* | -2.4 | 2 | -19
CC(=O)NC1=NN(C(C)=O)C(C)(CCS(=O)(=O)c2ccc(Br)cc2)S1 (stereo not given) | nt | nt | nt | 0.43 | 6.9* | -1
O=C1N/C(=C/c2ccc(N3CCCC3)cc2)C(=O)N1c1ccccc1 | nt | nt | nt | -0.77 | 2 | 16
Fc1ccc2[nH]c3c(N4CCN(C5CCCCC5)CC4)ncnc3c2c1 | nt | nt | nt | 0.74 | 0 | 1
O=C(O)CCCC(=O)N1CCN(c2nc(-c3ccccc3)c3ccccc3n2)CC1 | -3 | -6 | 38* | -0.45 | -1 | 13
Cc1ccc(C2CC(=O)c3cnc(N4CCc5ccccc5C4)nc3C2)cc1 (stereo not given) | -2 | 3 | 581* | -0.75 | -4 | -5
SMILES | FAK inh | S1P2 antag | S1P2 ag | SDO1 yeast rescue | GALR2 ag | GALR2 blocker
COc1ccc(OC)c(S(=O)(=O)NCc2ccccc2)c1 | -3 | 8 | 2 | 1.2 | 0 | -4
Cc1cccc(OCc2nc(-c3ccccn3)n[nH]2)c1 | -1 | -26 | -2 | -0.11 | -2 | -6
Nc1c(C(=O)NCCN2CCOCC2)c2nc3ccccc3nc2n1CCc1ccccc1 | 7 | -4 | 29* | -2.1 | 8.6* | -20
NC(=O)c1sc2nc3c(c(-c4ccc(Cl)cc4)c2c1N)CCCC3 | -4 | 8 | -2 | 0.12 | -1 | -15
Cc1nc(NCc2ccc3c(c2)OCO3)c2nnn(Cc3ccccc3)c2n1 | nt | nt | nt | -1.6 | 6.8* | -4
Cc1ccc(-n2nnc3c(=O)n(Cc4cc(C)ccc4C)cnc32)cc1 | 22* | -6 | -5 | -0.62 | -1 | 6
Nc1nonc1C(=O)NCCNCc1ccccc1OCc1ccccc1F | -2 | 2 | -2 | 0.79 | -2 | 6
COc1ccccc1NC(=O)CSc1nc2n[nH]c(C)c2c(=N)n1-c1ccccc1Cl | 21* | -22 | 21* | -1.8 | -1 | -7
CCN(CC)c1ccc(C(=O)OCc2cc(=O)oc3cc(O)ccc23)cc1 | -2 | -6 | -4 | -0.76 | 1 | -1
Cc1nc2ccc(NC(=O)c3ccc(Cl)c(S(=O)(=O)N(C)c4ccccc4)c3)cc2s1 | nt | nt | nt | -0.87 | -2 | 1

Screening data from PubChem.
